{"source": "PubChem BioAssay AID1494157", "about": "(National Center for Advancing Translational Sciences (NCATS), 2020)", "assay": "Confirmatory qHTS for inhibitors of MERS-S pseudo-typed particle cell entry", "note": "Inconclusive results are not listed. Activity calls are given as the source filed them. Calls come from the whole dose curve."}
{"smiles": "CCCCCCCCCCCC[n+]1ccc2ccccc2c1", "values": [{"measurement": "Potency", "result": "1.36 µM (active)"}]}
{"smiles": "CC(=O)N1CCN(c2ccc(OC[C@H]3CO[C@](Cn4ccnc4)(c4ccc(Cl)cc4Cl)O3)cc2)CC1", "values": [{"measurement": "Potency", "result": "7.64 µM (active)"}]}
{"smiles": "CO[C@@]12[C@H](COC(N)=O)C3=C(C(=O)C(C)=C(N)C3=O)N1C[C@@H]1N[C@@H]12", "values": [{"measurement": "Potency", "result": "0.961 µM (active)"}]}
{"smiles": "COc1ccc2cc3[n+](cc2c1OC)CCc1cc2c(cc1-3)OCO2", "values": [{"measurement": "Potency", "result": "9.61 µM (active)"}]}
{"smiles": "CCN(CC)CCNC(=O)c1c(C)[nH]c(/C=C2\\C(=O)Nc3ccc(F)cc32)c1C", "values": [{"measurement": "Potency", "result": "4.29 µM (active)"}]}
{"smiles": "C=C(C)[C@H]1Cc2c(ccc3c2O[C@@H]2COc4cc(OC)c(OC)cc4[C@@H]2C3=O)O1", "values": [{"measurement": "Potency", "result": "0.0136 µM (active)"}]}
{"smiles": "CN(C)CCOC(c1ccccc1)c1ccc(Br)cc1", "note": "(centres undefined)", "values": [{"measurement": "Potency", "result": "17.1 µM (active)"}]}
{"smiles": "CN1CCN(CCC=C2c3ccccc3Sc3ccc(S(=O)(=O)N(C)C)cc32)CC1", "values": [{"measurement": "Potency", "result": "6.07 µM (active)"}]}
{"smiles": "O=c1ccc2ccccc2o1", "values": [{"measurement": "Potency", "result": "inactive"}]}
{"smiles": "COc1ccc2cc1Oc1ccc(cc1)C[C@H]1c3c(cc4c(c3Oc3cc5c(cc3OC)CCN(C)[C@@H]5C2)OCO4)CCN1C", "values": [{"measurement": "Potency", "result": "1.71 µM (active)"}]}
{"smiles": "CCSc1ccc2c(c1)N(CCCN1CCN(C)CC1)c1ccccc1S2", "values": [{"measurement": "Potency", "result": "13.6 µM (active)"}]}
{"smiles": "O=C(Nc1ccc(Cl)cc1)Nc1ccc(Cl)c(C(F)(F)F)c1", "values": [{"measurement": "Potency", "result": "10.8 µM (active)"}]}
{"smiles": "CN1CCC(=C2c3ccccc3CCc3sccc32)CC1", "values": [{"measurement": "Potency", "result": "15.2 µM (active)"}]}
{"smiles": "CN1CC[C@H](CN2c3ccccc3Sc3ccccc32)C1", "values": [{"measurement": "Potency", "result": "15.2 µM (active)"}]}
{"smiles": "Cc1c(N)nc(C(CC(N)=O)NCC(N)C(N)=O)nc1C(=O)NC(C(=O)NC(C)C(O)C(C)C(=O)NC(C(=O)NCCc1nc(-c2nc(C(=O)NCCCN[C@@H](C)c3ccccc3)cs2)cs1)C(C)O)C(O[C@@H]1O[C@@H](CO)[C@@H](O)[C@H](O)[C@@H]1O[C@H]1O[C@H](CO)[C@@H](O)[C@H](OC(N)=O)[C@@H]1O)c1cnc[nH]1", "note": "(some centres undefined)", "values": [{"measurement": "Potency", "result": "inactive"}]}
{"smiles": "CNCCCC12CCC(c3ccccc31)c1ccccc12", "values": [{"measurement": "Potency", "result": "21.5 µM (active)"}]}
{"smiles": "CC(=O)Oc1ccccc1C(=O)Nc1ncc([N+](=O)[O-])s1", "values": [{"measurement": "Potency", "result": "10.8 µM (active)"}]}
{"smiles": "COc1cc([C@@H]2c3cc4c(cc3C(O[C@@H]3O[C@@H]5CO[C@@H](c6cccs6)OC5[C@H](O)[C@H]3O)C3COC(=O)[C@@H]32)OCO4)cc(OC)c1O", "note": "(some centres undefined)", "values": [{"measurement": "Potency", "result": "0.271 µM (active)"}]}
{"smiles": "COc1cc2c(cc1Cc1cccc(Cl)c1F)c(=O)c(C(=O)O)cn2[C@H](CO)C(C)C", "values": [{"measurement": "Potency", "result": "0.304 µM (active)"}]}
{"smiles": "Cc1nn(C)c2c1C(c1ccccc1F)=NCC(=O)N2C", "values": [{"measurement": "Potency", "result": "10.8 µM (active)"}]}
{"smiles": "C=CC(=O)Nc1cc(Nc2nccc(-c3cn(C)c4ccccc34)n2)c(OC)cc1N(C)CCN(C)C", "values": [{"measurement": "Potency", "result": "6.81 µM (active)"}]}
{"smiles": "CCCCCCCCCCCCOCCOCCOCCOCCOCCOCCOCCOCCOCCO", "values": [{"measurement": "Potency", "result": "7.64 µM (active)"}]}
{"smiles": "C=CC1(C)CC(=O)C2(O)C(C)(O1)C(OC(C)=O)C(OC(=O)CCN(C)C)C1C(C)(C)CCC(O)C12C", "note": "(centres undefined)", "values": [{"measurement": "Potency", "result": "inactive"}]}
{"smiles": "N=C(N)c1ccc(OCCCCCOc2ccc(C(=N)N)cc2)cc1", "values": [{"measurement": "Potency", "result": "12.1 µM (active)"}]}
{"smiles": "CC(CN(C)C)CN1c2ccccc2CCc2ccccc21", "note": "(centres undefined)", "values": [{"measurement": "Potency", "result": "17.1 µM (active)"}]}
{"smiles": "CC(=O)[C@]1(O)Cc2c(O)c3c(c(O)c2[C@@H](O[C@H]2C[C@H](N)[C@H](O)[C@H](C)O2)C1)C(=O)c1ccccc1C3=O", "values": [{"measurement": "Potency", "result": "2.15 µM (active)"}]}
{"smiles": "O=C1c2c(O)ccc(O)c2C(=O)c2c(NCCNCCO)ccc(NCCNCCO)c21", "values": [{"measurement": "Potency", "result": "0.961 µM (active)"}]}
{"smiles": "CCCCCCCCCCCCCC[n+]1ccc(C)cc1", "values": [{"measurement": "Potency", "result": "2.41 µM (active)"}]}
{"smiles": "Cc1nnc2n1-c1sc(CCc3ccc(CC(C)C)cc3)cc1C(c1ccccc1Cl)=NC2C", "note": "(centres undefined)", "values": [{"measurement": "Potency", "result": "27.1 µM (active)"}]}
